Data on 6 molecules can be found in ChEMBL document CHEMBL1961873, “Compounds: GSK PKIS; Assays: Nanosyn kinase panel” (2012).

Assay [1] deals with Tyrosine-protein kinase CSK (Homo sapiens) (UniProt P41240). Conditions: at 1 µM.
Assay [2] addresses T1, Discoidin domain-containing receptor 2 (Homo sapiens) (UniProt Q16832).
T1 sequence (whole entry): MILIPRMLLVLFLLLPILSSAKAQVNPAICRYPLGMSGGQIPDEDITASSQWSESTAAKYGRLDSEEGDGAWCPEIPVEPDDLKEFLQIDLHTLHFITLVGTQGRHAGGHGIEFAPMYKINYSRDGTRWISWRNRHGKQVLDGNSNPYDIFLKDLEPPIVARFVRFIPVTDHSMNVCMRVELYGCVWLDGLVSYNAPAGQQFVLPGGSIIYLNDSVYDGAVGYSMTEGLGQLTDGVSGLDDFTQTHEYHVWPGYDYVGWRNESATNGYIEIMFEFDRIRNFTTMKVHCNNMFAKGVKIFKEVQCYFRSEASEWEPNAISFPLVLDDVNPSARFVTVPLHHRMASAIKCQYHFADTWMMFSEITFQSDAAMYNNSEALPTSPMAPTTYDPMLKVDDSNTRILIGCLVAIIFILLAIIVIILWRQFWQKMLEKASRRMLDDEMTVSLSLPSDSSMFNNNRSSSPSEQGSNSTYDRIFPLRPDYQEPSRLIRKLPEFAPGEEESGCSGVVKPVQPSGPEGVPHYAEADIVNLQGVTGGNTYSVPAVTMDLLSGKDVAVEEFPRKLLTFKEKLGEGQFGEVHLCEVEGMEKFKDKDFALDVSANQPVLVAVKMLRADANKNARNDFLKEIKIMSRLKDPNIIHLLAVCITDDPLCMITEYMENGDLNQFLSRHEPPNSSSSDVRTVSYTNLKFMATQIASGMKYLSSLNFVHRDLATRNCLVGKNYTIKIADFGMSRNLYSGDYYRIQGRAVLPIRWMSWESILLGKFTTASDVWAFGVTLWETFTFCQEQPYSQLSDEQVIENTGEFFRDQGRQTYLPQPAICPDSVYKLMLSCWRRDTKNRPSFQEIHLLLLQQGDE
As to conditions: at 0.1 µM.

The target of assay [3] is T1, Discoidin domain-containing receptor 2 (Homo sapiens). As to conditions: at 1 µM.
The target of assay [4] is Epidermal growth factor receptor (Homo sapiens) (UniProt P00533). As to conditions: at 0.1 µM.
Assay [5] shares this target. Conditions: at 1 µM.
Assay [6] concerns Epidermal growth factor receptor (Homo sapiens), P00533 [L858R]. Conditions: at 0.1 µM.
Assay [7] shares this test system. As to conditions: at 1 µM.
Assay [8] deals with Epidermal growth factor receptor (Homo sapiens), P00533 [L861Q]. Conditions: at 0.1 µM.
For assay [9] the test system is unchanged. Conditions: at 1 µM.
The subject of assay [10] is Epidermal growth factor receptor (Homo sapiens), P00533 [T790M]. Conditions: at 0.1 µM.
Assay [11] shares this test system. Conditions: at 1 µM.
Assay [12] has as its system Epidermal growth factor receptor (Homo sapiens), P00533 [L858R,T790M]. As to conditions: at 0.1 µM.
Assay [13] shares this test system. As to conditions: at 1 µM.
Assay [14] deals with Ephrin type-A receptor 2 (Homo sapiens) (UniProt P29317). As to conditions: at 0.1 µM.
Assay [15] shares this target. Conditions: at 1 µM.
Assay [16] deals with T2, Ephrin type-A receptor 3 (Homo sapiens) (UniProt P29320).
T2 sequence (whole entry): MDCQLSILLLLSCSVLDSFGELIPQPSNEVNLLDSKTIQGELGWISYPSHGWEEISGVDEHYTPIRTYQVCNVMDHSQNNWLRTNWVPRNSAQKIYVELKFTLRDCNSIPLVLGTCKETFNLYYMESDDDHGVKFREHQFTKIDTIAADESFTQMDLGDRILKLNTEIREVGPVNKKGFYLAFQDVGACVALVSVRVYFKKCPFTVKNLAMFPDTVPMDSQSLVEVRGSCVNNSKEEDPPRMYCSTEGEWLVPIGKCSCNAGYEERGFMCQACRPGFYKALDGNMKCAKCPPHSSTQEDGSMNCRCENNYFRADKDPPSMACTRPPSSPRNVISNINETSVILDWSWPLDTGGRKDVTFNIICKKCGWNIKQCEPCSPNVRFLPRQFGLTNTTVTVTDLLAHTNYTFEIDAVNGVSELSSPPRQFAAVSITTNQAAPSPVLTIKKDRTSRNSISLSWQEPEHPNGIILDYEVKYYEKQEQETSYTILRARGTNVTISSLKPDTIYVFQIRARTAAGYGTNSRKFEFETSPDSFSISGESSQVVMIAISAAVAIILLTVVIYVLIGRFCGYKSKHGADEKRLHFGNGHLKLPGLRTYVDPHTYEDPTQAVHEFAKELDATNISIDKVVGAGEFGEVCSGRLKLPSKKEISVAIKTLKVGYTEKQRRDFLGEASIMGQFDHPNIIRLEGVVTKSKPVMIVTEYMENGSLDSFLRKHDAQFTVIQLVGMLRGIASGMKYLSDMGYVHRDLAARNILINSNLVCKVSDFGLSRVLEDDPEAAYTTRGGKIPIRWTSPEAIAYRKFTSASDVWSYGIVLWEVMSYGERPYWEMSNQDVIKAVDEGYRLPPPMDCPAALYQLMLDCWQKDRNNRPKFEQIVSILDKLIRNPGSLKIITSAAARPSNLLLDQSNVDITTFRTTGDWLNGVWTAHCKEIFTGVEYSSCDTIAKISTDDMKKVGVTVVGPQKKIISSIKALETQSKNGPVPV
As to conditions: at 0.1 µM.

Assay [17] addresses T2, Ephrin type-A receptor 3 (Homo sapiens). Conditions: at 1 µM.
The target in assay [18] is Ephrin type-A receptor 4 (Homo sapiens) (UniProt P54764). Conditions: at 0.1 µM.
Assay [19] shares this target. As to conditions: at 1 µM.
The target of assay [20] is T3, Ephrin type-B receptor 2 (Homo sapiens) (UniProt P29323).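 Further: reported as mean inhibition of EPHB2, from the GSK PKIS dataset.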
T3 sequence (whole entry): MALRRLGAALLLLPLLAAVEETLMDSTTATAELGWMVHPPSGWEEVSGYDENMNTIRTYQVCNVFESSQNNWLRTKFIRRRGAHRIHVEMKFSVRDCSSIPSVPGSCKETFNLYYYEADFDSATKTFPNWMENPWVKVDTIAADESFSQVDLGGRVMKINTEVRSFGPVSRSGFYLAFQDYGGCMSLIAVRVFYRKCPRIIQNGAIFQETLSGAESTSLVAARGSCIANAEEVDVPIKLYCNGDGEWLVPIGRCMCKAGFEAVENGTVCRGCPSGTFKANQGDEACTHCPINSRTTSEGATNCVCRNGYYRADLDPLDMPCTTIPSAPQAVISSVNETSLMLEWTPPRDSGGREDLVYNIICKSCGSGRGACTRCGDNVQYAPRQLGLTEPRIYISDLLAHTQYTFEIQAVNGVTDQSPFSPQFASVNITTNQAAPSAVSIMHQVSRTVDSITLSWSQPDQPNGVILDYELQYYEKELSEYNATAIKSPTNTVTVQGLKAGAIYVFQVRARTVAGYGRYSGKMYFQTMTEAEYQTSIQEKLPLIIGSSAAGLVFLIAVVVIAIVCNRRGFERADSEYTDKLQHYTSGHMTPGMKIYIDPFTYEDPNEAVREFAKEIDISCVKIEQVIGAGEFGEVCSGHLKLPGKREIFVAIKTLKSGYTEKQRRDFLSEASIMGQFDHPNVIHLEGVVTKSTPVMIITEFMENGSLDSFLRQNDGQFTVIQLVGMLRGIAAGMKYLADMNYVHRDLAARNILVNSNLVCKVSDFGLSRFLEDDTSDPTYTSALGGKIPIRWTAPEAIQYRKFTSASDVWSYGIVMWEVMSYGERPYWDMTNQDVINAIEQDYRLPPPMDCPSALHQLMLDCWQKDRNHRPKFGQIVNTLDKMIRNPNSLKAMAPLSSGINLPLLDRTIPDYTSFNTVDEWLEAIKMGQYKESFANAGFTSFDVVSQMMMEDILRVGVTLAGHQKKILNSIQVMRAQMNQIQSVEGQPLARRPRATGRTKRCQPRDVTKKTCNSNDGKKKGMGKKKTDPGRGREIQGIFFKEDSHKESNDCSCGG
As to conditions: at 0.1 µM.

Sequence of Epidermal growth factor receptor (Homo sapiens) (P00533 whole entry): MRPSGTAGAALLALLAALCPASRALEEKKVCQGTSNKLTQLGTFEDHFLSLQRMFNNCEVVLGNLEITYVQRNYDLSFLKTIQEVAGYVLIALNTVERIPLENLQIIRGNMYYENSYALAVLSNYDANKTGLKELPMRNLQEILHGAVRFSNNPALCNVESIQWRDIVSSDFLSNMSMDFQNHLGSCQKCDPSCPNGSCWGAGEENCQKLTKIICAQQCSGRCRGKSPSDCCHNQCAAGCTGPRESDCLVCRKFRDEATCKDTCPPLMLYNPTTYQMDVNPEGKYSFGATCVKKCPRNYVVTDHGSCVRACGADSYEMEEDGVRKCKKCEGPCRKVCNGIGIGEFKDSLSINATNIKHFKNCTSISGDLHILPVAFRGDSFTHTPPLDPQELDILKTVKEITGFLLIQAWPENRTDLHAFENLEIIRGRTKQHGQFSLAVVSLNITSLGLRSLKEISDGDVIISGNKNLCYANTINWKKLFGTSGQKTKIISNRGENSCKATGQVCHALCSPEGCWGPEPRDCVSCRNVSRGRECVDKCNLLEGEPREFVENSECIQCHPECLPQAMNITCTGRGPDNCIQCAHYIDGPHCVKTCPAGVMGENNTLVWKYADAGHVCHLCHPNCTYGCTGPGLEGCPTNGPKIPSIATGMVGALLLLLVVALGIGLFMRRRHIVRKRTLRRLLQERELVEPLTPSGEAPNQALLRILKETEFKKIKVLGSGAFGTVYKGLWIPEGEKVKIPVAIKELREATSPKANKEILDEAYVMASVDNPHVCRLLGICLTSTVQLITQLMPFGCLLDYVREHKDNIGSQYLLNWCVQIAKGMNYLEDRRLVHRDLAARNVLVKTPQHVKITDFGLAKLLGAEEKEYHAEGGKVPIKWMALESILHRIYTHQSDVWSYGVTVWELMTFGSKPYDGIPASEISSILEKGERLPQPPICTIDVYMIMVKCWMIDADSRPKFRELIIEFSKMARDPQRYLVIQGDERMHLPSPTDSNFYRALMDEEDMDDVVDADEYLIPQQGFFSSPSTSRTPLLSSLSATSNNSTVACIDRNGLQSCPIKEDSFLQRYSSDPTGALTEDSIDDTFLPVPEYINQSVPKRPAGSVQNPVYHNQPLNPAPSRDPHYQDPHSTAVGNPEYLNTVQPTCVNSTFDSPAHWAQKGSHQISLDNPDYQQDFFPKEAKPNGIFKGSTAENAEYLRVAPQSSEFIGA
Sequence of Epidermal growth factor receptor (Homo sapiens), P00533 [T790M] (P00533 whole entry T790M): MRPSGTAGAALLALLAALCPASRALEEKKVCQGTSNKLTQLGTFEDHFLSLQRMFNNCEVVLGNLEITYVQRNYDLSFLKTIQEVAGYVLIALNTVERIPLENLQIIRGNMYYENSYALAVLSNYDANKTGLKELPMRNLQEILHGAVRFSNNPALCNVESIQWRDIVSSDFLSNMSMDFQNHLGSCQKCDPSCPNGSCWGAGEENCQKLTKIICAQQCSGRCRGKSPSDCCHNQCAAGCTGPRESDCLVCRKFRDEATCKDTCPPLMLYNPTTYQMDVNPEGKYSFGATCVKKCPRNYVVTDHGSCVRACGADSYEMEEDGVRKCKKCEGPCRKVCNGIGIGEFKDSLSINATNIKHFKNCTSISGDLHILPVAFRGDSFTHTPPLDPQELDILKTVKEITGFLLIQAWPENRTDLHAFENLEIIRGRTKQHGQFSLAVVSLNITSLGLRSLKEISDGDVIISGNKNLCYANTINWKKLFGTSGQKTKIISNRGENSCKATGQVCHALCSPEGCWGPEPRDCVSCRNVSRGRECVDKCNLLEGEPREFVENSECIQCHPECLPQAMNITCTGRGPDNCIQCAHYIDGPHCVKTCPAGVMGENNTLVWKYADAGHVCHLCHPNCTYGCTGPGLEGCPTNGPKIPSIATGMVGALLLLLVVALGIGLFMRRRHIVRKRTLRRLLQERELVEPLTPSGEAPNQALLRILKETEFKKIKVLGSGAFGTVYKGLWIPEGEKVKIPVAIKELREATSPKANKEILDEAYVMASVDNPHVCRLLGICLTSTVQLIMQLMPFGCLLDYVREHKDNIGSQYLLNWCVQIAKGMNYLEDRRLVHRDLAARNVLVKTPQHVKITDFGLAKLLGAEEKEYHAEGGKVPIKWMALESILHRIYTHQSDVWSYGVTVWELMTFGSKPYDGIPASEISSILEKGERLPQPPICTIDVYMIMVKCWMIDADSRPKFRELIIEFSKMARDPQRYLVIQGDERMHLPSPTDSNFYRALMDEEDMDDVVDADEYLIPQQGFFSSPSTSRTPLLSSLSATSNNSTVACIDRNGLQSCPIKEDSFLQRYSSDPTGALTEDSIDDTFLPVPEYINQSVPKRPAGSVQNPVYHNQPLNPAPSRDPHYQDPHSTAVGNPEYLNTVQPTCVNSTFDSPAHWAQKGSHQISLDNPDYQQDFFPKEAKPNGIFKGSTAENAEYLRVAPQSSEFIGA
Sequence of Tyrosine-protein kinase CSK (Homo sapiens) (P41240 2-450 limits assumed): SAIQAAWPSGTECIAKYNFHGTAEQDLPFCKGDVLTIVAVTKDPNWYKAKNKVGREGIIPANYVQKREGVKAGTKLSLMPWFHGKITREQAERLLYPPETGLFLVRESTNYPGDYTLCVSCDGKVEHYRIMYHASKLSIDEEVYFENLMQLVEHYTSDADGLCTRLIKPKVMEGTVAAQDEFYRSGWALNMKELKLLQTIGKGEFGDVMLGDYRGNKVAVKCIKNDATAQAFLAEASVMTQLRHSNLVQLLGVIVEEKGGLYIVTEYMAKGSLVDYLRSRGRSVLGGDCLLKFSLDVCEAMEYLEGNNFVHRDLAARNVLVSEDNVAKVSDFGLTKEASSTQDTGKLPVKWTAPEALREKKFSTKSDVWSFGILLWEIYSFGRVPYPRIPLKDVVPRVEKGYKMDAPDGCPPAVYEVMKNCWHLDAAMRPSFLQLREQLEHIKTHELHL
Sequence of Ephrin type-A receptor 2 (Homo sapiens) (P29317 whole entry): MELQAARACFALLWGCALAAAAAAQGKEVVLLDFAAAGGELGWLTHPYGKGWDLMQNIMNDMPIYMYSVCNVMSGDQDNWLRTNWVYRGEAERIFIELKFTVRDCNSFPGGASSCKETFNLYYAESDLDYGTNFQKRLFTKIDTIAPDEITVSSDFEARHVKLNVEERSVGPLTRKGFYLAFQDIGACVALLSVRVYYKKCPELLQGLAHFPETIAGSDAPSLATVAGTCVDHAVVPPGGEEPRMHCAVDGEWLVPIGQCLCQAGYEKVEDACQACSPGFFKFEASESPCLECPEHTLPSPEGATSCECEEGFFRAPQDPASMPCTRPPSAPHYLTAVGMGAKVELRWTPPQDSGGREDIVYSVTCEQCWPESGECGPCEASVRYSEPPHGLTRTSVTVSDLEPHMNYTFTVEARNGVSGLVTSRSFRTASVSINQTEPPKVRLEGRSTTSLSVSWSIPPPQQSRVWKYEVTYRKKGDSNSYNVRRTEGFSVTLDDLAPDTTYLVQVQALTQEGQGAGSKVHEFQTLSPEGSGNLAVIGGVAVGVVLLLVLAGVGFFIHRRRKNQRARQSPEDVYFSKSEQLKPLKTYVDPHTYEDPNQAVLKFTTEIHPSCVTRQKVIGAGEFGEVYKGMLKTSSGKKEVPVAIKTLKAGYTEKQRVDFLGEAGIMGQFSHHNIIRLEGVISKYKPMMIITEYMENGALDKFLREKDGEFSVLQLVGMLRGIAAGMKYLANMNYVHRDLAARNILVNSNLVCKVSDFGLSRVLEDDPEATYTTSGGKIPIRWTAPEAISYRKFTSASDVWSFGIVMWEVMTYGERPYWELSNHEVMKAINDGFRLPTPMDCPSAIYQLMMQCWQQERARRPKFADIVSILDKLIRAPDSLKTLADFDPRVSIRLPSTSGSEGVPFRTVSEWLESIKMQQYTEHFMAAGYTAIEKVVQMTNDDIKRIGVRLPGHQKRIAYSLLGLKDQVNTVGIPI
Sequence of Ephrin type-A receptor 4 (Homo sapiens) (P54764 whole entry): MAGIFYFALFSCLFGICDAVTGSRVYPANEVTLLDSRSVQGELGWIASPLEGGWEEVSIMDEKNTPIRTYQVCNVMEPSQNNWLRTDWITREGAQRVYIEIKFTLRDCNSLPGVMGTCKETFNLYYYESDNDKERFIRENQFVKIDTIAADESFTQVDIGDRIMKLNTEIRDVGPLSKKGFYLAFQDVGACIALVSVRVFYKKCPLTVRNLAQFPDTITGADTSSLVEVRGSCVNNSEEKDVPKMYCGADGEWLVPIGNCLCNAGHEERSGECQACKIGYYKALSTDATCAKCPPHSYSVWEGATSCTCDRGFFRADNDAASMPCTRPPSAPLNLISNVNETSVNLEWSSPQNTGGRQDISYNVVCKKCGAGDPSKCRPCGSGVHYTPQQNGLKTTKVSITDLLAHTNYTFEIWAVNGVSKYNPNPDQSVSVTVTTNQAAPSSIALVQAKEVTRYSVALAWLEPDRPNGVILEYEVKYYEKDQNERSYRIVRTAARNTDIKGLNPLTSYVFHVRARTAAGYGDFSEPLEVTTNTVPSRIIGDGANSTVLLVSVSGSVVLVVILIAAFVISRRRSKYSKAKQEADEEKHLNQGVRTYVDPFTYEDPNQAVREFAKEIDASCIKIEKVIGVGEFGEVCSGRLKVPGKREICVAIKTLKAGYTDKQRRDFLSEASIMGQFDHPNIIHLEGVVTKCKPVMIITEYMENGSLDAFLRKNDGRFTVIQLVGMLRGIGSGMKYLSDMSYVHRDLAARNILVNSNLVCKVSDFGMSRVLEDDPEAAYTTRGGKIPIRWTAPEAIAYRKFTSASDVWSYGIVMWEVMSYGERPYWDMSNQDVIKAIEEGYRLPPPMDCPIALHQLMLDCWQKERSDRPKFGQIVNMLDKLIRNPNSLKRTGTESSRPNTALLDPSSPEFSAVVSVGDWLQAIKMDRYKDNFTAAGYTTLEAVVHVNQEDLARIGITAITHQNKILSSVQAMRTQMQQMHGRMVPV

As for `Clc1ccc(CNc2nccc(-c3cnn4ncccc34)n2)cc1`, the inhibition was determined as 2.58% in [1]; 1.86% in [2]; 4.61% in [3]; 0.75% in assay [4]; 3.24% in [5]; 3.13% in assay [6]. Moreover, the inhibition is 5.2% in assay [7]; -1.04% in [8]; 0.71% in assay [9]; 0.11% in assay [10]; -0.46% in assay [11]; 0.01% in [12]. Also, the inhibition amounted to 3.09% in [13]; 1.88% in assay [14]; 1.02% in assay [15]; 2.21% in assay [16]; 3.84% in assay [17]; 5.02% in [18]. Moreover, the inhibition was 13% in assay [19] and 7.93% in assay [20].

As for `COc1cc(Nc2ncc3c(C)nc(-c4cccc(C(F)(F)F)c4)n3n2)cc(OC)c1OC`, the inhibition was 12.9% in assay [1]; 0.31% in assay [2]; 0.73% in [3]; -0.06% in assay [4]; 0.98% in assay [5]; 4.13% in assay [6]. Further, the inhibition was 4.89% in assay [7]; 2.74% in assay [8]; 8.43% in assay [9]; 1.49% in [10]; 5.56% in assay [11]; -1.07% in assay [12]. The inhibition was found to be 5.23% in [13]; 4.32% in assay [14]; 17.5% in [15]; 6.02% in assay [16]; 10.7% in [17]; 22.4% in [18]. Besides, the results for the inhibition in [19] and in assay [20] were 56.1% and 17.1%, respectively.

`FC(F)(F)c1cccc(Nc2nccc(-c3cnn4nc(-c5ccccc5)ccc34)n2)c1`: the inhibition in [1] is 1.44%; in assay [2], 0.05%; in [3], 2.08%; in [4], -0.78%; in assay [5], 0.92%; in assay [6], -0.7%. The inhibition is -0.57% in assay [7]; 1.2% in assay [8]; 0.07% in [9]; 1.28% in assay [10]; -0.22% in assay [11]; 0.52% in [12]. The inhibition in [13] is -0.49%; in assay [14], 2%; in assay [15], 0.59%; in assay [16], 2.67%; in assay [17], 3.91%; in assay [18], 5.08%. Besides, the inhibition in assay [19] is -4.97%; in assay [20], 4.58%.

With `NC(=O)c1cc(-c2ccncc2)cc(-c2ccccc2)c1N`, the inhibition in assay [1] worked out at 16.1%; in assay [2], 4.49%; in assay [3] it was 27.6%; in assay [4], 8.28%; in [5], 18%; in [6] it was 4.58%. Moreover, the inhibition stood at 39.7% in assay [7]; 3.24% in assay [8]; 11.9% in [9]; 1.64% in [10]; 2.91% in assay [11]; 3.41% in assay [12]. The inhibition in assay [13] stood at 9.94%; in assay [14], 15.2%; in assay [15] it was 56.3%; in assay [16], 5.37%; in assay [17] it was 8.77%; in [18] it was 19.8%. Moreover, the figures for the inhibition in assay [19] and in [20] were 62.8% and 16.5%, respectively.

For `NS(=O)(=O)c1ccc(N/N=C2\C(=O)Nc3ccc(-c4cnco4)cc32)cc1`, the inhibition in [1] amounted to 4.17%; in assay [2], 1.59%; in assay [3] it was 2.15%; in assay [4], 9.52%; in assay [5], 12.9%; in assay [6], 2.54%. Further, the inhibition in [7] is 6.44%; in [8] it was 2.45%; in [9] it was 4.95%; in assay [10], 0.19%; in assay [11] it was 1.56%; in assay [12] it was -2.11%. Also, the inhibition in assay [13] is 5.42%; in assay [14], -5.84%; in [15], -4.92%; in assay [16], -2.34%; in assay [17], 0.23%; in assay [18] it was 5.13%. Also, the inhibition was found to be 10.8% in assay [19] and 6.73% in assay [20].

For the molecule `CN(C)CCOc1ccc(-c2cc(-c3ccc4c(c3)CCC4=NO)c(-c3ccncc3)o2)cc1`, the inhibition is -1.46% in assay [1]; 0.26% in assay [2]; 1.8% in assay [3]; 4.94% in assay [4]; 7.65% in [5]; -0.5% in assay [6]. The inhibition in [7] was 7.4%; in assay [8], -0.03%; in assay [9], 4.41%; in assay [10], -1.42%; in assay [11] it was 0.59%; in assay [12], -2.24%. Besides, the inhibition in assay [13] was -0.02%; in assay [14] it was -1.99%; in [15], -3.05%; in assay [16], 0.49%; in assay [17], -1.83%; in assay [18], -1.28%. The figures for the inhibition in assay [19] and in assay [20] were 0.81% and -5.39%, respectively.

The inhibition is the drop in the measured response relative to a control, in per cent.
